Results taken from PubChem BioAssay (NCATS).
Results filed as inconclusive are left out. Where a call stands in place of a potency, no number is given. The source made the active and inactive calls. Unless noted, calls come from the whole dose curve; as a rule, active = well fitted curve in the direction sought with a large enough effect; inconclusive = small, poorly fitted or top-dose-only effect, or another doubt; inactive = no such curve, though single readings can be large; an effect the other way counts as inactive or inconclusive.

What was measured:
[1] = target: Flap endonuclease 1 (Homo sapiens) (UniProt P39748); test: qHTS Validation Assay for the Inhibitors of Human Flap endonuclease 1 (FEN1) (AID 488816)
Summary of the method: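 Steps: add FEN1 (10 nM reagent) or buffer only; pin compounds; hold 15 min at room temperature; start with substrate, 50 nM final; read at 0 and 15 min; correct, normalize and fit a four-parameter Hill curve.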

[2] = target: M-phase phosphoprotein 8 (Homo sapiens) (UniProt Q99549); test: qHTS Validation Assay for Inhibitors for MPP8 Chromodomain Interactions with Methylated Histone Tails (AID 488949); note: nearly all actives have a fitted effect of over 55% in size; note: potency is the fitted concentration of half-maximal effect
Summary of the method: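 MPP8 (50 nM) was preincubated with biotinylated H3(1-18)K9me3 peptide (50 nM) in PBS pH 7.4, 0.01% Tween-20 for 30 min at room temperature, then with compounds for 30 min; binding was detected by AlphaScreen.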

[3] = target: Transient receptor potential cation channel subfamily V member 1 (Homo sapiens) (UniProt Q8NER1); test: HTS Assay for Compounds that Act as Enhancers of the Vanilloid Receptor 1 (AID 488979)
Summary of the method: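 TRPV1-expressing cells loaded with Fluo-8 calcium dye; compounds added and calcium influx read kinetically for 3 min (agonist phase), then capsaicin at EC20 added and read 2 min more for enhancement. Fluorescence ex 480/em 520 nm.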

[4] = target: Thyrotropin receptor (Homo sapiens) (UniProt P16473); test: qHTS Assay for Antagonists of the Thyroid Stimulating Hormone Receptor (AID 488980); note: series mostly up to about 58 µM
Summary of the method: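 HEK293 cells transfected with human TSHR, suspended in HEPES-buffered HBSS with 70 uM RO 20-1724, were treated with compounds plus TSH at EC80 (4 nM final). cAMP was measured by competitive HTRF (cryptate anti-cAMP antibody, cAMP-d2 acceptor).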

[5] = target: Thyrotropin-releasing hormone receptor (Homo sapiens) (UniProt P34981); test: qHTS for Small Molecule Agonists and Allosteric Enhancers of Human TRH Receptor: Validation Screen for Agonists (AID 493127;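 active = calcium activation more than 3 SD above the typical response in the agonist read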;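 note: intracellular calcium rise by fluo-8 fluorescence before TRH EC20 addition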); details: TRH receptor agonist cell assay; at 2 µM; stronger effect = higher value
Summary of the method: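 Kinetic fluorescence assay of agonist-induced calcium release: overnight-plated TRHR cells, room-temperature fluo-8 loading, baseline then compound addition with per-second reads.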

[6] = target: Galactokinase (Homo sapiens) (UniProt P51570); test: qHTS Validation Assay for Inhibitors of Human Galactokinase (GALK) (AID 493189)
Summary of the method: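 GALK (5 nM) with 35 uM ATP and 100 uM galactose in HEPES pH8.0, MgCl2, NaCl, DTT, BSA; 1 h at room temperature. Residual ATP read by Kinase-Glo Plus luminescence after 10 min.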

[7] = Validation screen for small molecules that induce DNA re-replication in SW480 colon adenocarcinoma cells (AID 504364)
Summary of the method: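 Hoechst-stained SW480 nuclei, imaged at 405 nm excitation after 48 hr compound exposure, were counted for elevated DNA content as the re-replication signal.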

[8] = target: Thioredoxin reductase 1, cytoplasmic (Rattus norvegicus) (UniProt O89049); test: qHTS Assay for Inhibitors of Mammalian Selenoprotein Thioredoxin Reductase 1 (TrxR1) (AID 488773); details: Potency: inhibition; note: potency is the fitted concentration of half-maximal effect; nearly all actives have a fitted effect of over 40% in size
Summary of the method: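 Inhibition is scored from the loss of NADPH fluorescence between first and last reads of an 8-min kinetic run. Selenite (400 uM) was the substrate, added after 15 min compound preincubation at room temperature.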

[9] = target: Chromobox protein homolog 1 (Homo sapiens) (UniProt P83916); test: qHTS Validation Assay for Inhibitors of HP1-beta Chromodomain Interactions with Methylated Histone Tails (AID 488953); note: nearly all actives have a fitted effect of over 50% in size; note: potency is the fitted concentration of half-maximal effect
Summary of the method: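 Compounds pinned into a preassembled complex of HP1-beta and trimethyl-K9 histone H3(1-18) biotin peptide (50 nM each; PBS pH 7.4, 0.01% Tween-20). After 30 min, bead-based AlphaScreen detection followed.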

[10] = target: Methanococcus maripaludis chaperonin (MmCpn) (UniProt Q6LX38); test: High-Throughput Screening for Modulators of Cytosolic Chaperonin Activity: MmCpn Primary Screen (AID 488978);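 note: 50 nM MmCpn enzyme hydrolysing 30 µM ATP at 37 °C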
Summary of the method: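 MmCpn (50 nM final) was preincubated with compound 5 min at RT, then 30 uM ATP (final) was added and the reaction ran 10 min at 37C. ADP produced was detected by Transcreener HTRF (ex 320 nm; em 590/665 nm).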

[11] = target: D(1A) dopamine receptor (Homo sapiens) (UniProt P21728); test: HTS Assay for Allosteric Agonists of the Human D1 Dopamine Receptor: Primary Screen for Potentiators (AID 488982)
Summary of the method: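 Tetracycline-induced HEK293 T-REx cells force-coupled to calcium signalling were incubated overnight at 30 C and dye-loaded at room temperature. Calcium flux over 180 s after compound addition flagged agonists; a further 180 s read after EC20 dopamine flagged potentiators.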

[12] = Validation screen for small molecules that induce genotoxicity in human embryonic kidney (HEK293T) cells expressing luciferase-tagged ELG1 (AID 493106)
Summary of the method: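 In this validation screen, increased ELG1-luciferase signal flags compounds causing genetic stress. HEK293T reporter cells are treated 16 hr (37 °C, 5% CO2), developed with ONE-Glo for 30 min at room temperature, and imaged on a CCD-based reader.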

[13] = target: ATPase family AAA domain-containing protein 5 (Homo sapiens) (UniProt Q96QE3); test: Validation screen for small molecules that inhibit ELG1-dependent DNA repair in human embryonic kidney (HEK293T) cells expressing luciferase-tagged ELG1 (AID 493107); note: nearly all actives have a fitted effect of over 70% in size; note: potency is the fitted concentration of half-maximal effect
Summary of the method: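 Compounds reducing 5-fluorouridine-driven ELG1-luciferase signal in HEK293T cells were scored; exposure lasted 16 hr at 37 °C with luminescence detected via ONE-Glo.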

[14] = qHTS for Inhibitors of Cell Surface uPA Generation: Validation Assay (AID 493164);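 note: RAW 264.7 macrophage cells exposed to compound for 18 h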
Summary of the method: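 Compounds are titrated over seven points (2.45 nM–38.3 uM final) onto pre-plated RAW 264.7 cells and incubated for 18 h. Retained intracellular ATP, measured with ATP-Lite, indicates blocked lethal factor entry.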

[15] = target: ATP-dependent 6-phosphofructokinase (Trypanosoma brucei brucei) (UniProt O15648); test: qHTS Assay to Find Inhibitors of T. brucei phosphofructokinase: hit validation (AID 492961);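 note: luminescence reports ADP formed as PFK phosphorylates fructose-6-phosphate with ATP; series mostly up to about 51 µM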
Summary of the method: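 PFK 1.25 nM, F6P 0.5 mM, ATP 0.1 mM, MgCl2 5 mM, 0.1 M TEA pH 8.0, Tween20 0.01%, BSA 0.1%; 45 min RT. ADP-Glo two-step detection, luminescence. qHTS titration; curve fitting with curve-class categorization.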

[16] = target: Thioredoxin reductase 1, cytoplasmic (Rattus norvegicus) (UniProt O89049); test: qHTS Assay for Substrates of Mammalian Selenoprotein Thioredoxin Reductase 1 (TrxR1) (AID 488772);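 note: series mostly up to about 57 µM; a drop in NADPH fluorescence below the no-compound background marks a TrxR1 substrate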
Summary of the method: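 In this dual-purpose format, potential substrates are identified from the first fluorescence read after selenite addition, not from the 8-minute delta. Rat enzyme is preincubated with NADPH and then with compound at ~22 deg C.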

[17] = target: D(1A) dopamine receptor (Homo sapiens) (UniProt P21728); test: HTS Assay for Allosteric Agonists of the Human D1 Dopamine Receptor: Primary Screen for Antagonists (AID 488983);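 note: calcium flux response to an EC80 dopamine challenge measured with no-wash dye; nearly all actives have a fitted effect of over 65% in size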; note: potency is the fitted concentration of half-maximal effect
Summary of the method: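 In this primary screen, compounds are applied to calcium-dye-loaded HEK293 T-REx cells with force-coupled D1 expression induced overnight at 30 C. An EC80 of dopamine follows the 180 s compound phase, and calcium is monitored for a further 180 s.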

[18] = Nrf2 qHTS screen for inhibitors: Validation (AID 493153; active = well fitted inhibition curve with a large enough effect in the main read-out, with a control signal flat, not every such curve was filed as active); details: Potency: luciferase luminescence; viability change: measured here: cytotoxicity max response
Summary of the method: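 In this counterscreened reporter format, each well gives two signals: CellTiter-Fluor fluorescence for cytotoxicity and ARE-luciferase luminescence for Nrf2 function. A549 ARE_Fluc cells in 5% FBS OPTI-MEM were exposed to compound titrations for 18-24 h.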

Thyrotropin-releasing hormone receptor (Homo sapiens), sequence (P34981 whole entry, looked up): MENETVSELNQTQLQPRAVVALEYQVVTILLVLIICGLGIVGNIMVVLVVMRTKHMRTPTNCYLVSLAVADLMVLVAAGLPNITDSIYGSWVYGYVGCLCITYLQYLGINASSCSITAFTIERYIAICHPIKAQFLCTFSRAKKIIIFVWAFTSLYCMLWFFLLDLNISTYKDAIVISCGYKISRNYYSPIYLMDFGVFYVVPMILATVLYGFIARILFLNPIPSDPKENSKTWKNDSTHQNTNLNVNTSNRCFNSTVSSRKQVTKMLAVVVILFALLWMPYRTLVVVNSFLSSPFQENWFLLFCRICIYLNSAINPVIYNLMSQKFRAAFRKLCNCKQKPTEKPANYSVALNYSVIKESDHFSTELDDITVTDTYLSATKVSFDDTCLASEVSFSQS
ATPase family AAA domain-containing protein 5 (Homo sapiens), sequence (Q96QE3 whole entry, looked up, the tested form may be a part): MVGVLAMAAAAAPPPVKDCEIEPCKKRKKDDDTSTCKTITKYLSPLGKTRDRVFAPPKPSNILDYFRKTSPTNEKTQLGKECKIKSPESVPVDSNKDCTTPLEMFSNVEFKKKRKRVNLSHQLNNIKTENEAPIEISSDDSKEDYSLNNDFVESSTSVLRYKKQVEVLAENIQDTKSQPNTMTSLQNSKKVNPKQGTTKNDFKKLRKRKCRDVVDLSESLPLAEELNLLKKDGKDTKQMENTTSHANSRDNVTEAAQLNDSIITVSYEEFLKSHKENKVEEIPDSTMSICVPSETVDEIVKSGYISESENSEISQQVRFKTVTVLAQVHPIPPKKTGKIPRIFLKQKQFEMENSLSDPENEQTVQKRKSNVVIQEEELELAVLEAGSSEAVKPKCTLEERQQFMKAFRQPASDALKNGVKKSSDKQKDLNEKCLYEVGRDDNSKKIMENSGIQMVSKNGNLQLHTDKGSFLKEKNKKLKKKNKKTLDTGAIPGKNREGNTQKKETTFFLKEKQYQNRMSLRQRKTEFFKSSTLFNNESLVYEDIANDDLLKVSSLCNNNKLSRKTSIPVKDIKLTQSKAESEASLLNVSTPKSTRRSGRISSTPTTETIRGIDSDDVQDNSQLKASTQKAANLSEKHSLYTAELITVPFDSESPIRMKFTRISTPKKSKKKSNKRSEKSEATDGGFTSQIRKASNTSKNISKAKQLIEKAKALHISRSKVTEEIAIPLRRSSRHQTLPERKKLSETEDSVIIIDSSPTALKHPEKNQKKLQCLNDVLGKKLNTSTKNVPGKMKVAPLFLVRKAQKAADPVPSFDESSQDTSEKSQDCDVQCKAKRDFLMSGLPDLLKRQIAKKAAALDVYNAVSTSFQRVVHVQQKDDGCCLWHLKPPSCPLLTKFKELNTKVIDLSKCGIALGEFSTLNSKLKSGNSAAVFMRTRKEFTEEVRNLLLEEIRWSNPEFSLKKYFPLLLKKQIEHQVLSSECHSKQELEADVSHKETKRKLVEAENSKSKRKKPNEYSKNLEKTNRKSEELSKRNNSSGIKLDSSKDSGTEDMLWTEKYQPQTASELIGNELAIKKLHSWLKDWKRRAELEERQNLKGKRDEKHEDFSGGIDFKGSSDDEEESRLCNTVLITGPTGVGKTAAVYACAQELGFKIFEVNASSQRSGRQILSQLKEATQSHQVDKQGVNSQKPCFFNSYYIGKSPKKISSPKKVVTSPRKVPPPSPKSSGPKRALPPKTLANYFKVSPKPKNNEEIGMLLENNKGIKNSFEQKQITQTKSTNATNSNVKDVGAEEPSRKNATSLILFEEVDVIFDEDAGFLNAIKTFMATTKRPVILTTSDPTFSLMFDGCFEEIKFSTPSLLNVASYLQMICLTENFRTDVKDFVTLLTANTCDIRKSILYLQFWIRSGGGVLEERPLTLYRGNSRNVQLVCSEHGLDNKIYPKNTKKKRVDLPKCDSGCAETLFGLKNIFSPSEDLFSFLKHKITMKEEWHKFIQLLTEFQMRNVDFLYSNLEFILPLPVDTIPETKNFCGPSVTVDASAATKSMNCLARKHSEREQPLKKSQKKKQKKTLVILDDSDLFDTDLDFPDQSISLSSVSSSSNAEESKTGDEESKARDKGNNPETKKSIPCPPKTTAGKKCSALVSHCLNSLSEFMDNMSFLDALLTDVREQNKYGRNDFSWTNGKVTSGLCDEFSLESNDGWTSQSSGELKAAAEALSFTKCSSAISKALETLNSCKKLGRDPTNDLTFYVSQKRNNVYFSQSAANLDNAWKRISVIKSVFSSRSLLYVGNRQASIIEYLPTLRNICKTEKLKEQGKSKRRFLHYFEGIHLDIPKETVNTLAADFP
Methanococcus maripaludis chaperonin (MmCpn), sequence (Q6LX38 1-543): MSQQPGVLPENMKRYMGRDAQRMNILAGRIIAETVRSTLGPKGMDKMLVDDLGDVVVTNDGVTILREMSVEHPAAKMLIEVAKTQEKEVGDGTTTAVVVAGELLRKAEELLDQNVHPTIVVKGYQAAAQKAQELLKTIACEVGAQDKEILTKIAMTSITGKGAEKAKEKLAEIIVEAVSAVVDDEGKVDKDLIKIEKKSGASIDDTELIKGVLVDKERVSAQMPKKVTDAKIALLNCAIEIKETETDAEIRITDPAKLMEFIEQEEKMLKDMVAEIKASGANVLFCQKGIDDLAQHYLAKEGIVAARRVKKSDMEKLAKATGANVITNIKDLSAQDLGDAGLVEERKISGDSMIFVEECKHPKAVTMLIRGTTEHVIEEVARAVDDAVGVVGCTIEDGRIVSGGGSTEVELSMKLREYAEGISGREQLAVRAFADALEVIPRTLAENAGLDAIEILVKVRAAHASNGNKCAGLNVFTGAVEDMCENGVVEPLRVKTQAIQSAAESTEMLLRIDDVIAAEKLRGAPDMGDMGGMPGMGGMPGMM
M-phase phosphoprotein 8 (Homo sapiens), sequence (Q99549 whole entry, looked up): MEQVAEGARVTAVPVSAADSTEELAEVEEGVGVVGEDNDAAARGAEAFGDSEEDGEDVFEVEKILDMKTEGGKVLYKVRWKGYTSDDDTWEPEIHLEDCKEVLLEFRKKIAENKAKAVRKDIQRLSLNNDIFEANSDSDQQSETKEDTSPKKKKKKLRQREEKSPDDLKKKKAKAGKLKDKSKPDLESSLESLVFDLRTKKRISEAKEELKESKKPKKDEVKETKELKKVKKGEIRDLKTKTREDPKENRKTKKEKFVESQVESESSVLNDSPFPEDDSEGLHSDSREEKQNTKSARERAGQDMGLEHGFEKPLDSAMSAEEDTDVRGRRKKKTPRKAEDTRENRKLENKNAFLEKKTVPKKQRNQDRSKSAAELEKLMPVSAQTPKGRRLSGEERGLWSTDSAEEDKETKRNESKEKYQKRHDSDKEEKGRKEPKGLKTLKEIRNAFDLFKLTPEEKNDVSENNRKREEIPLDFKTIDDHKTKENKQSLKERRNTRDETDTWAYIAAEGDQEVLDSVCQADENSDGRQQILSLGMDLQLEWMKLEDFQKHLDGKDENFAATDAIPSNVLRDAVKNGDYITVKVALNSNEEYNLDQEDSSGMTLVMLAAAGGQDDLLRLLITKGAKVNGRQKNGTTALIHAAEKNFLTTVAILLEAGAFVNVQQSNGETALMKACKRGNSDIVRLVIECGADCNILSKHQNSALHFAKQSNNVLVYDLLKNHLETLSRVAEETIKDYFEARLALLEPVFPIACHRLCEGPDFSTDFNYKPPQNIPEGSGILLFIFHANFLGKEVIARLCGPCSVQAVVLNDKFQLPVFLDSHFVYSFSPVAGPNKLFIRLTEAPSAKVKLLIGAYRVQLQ
Thyrotropin receptor (Homo sapiens), sequence (P16473 whole entry, looked up): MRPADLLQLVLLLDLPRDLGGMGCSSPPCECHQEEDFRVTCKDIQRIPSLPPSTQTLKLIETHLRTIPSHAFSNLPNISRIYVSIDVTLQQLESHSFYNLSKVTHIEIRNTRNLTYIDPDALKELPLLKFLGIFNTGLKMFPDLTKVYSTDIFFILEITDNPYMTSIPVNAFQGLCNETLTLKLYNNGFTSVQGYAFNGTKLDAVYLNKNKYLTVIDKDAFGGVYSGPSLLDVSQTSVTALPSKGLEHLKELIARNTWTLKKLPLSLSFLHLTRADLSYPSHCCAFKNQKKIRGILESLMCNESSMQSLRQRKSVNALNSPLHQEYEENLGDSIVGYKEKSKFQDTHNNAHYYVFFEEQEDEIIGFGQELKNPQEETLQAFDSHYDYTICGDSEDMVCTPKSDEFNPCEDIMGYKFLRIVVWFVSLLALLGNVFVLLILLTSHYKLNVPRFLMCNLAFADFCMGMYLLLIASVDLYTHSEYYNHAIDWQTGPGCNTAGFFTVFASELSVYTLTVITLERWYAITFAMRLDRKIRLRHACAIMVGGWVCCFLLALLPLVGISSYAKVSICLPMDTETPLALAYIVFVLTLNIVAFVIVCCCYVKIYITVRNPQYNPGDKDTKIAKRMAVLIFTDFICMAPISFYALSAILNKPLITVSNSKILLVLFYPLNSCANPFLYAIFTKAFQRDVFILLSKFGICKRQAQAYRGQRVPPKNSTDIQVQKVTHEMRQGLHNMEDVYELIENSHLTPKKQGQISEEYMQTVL
D(1A) dopamine receptor (Homo sapiens), sequence (P21728 whole entry, looked up): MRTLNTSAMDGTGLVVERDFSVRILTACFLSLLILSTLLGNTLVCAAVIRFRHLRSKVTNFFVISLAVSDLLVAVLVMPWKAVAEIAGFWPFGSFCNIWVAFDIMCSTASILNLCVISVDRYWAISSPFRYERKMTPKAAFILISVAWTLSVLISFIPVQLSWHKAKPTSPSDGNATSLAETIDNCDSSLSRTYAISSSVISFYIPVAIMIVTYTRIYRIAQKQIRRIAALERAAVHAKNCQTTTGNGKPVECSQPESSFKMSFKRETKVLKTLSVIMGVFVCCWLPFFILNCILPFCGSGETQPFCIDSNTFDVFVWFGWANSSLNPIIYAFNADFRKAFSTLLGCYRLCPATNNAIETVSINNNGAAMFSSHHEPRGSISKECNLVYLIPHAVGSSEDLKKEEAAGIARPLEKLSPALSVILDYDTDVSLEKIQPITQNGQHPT
Chromobox protein homolog 1 (Homo sapiens), sequence (P83916 whole entry, looked up): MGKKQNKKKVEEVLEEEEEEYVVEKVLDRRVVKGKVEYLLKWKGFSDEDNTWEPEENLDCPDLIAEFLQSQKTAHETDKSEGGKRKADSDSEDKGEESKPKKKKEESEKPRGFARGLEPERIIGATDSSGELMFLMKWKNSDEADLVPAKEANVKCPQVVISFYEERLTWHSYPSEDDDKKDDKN

In the case of `CC(C)CC(NP(=O)(O)O[C@@H]1O[C@@H](C)[C@H](O)[C@@H](O)[C@H]1O)C(=O)NC(Cc1c[nH]c2ccccc12)C(=O)O` (stereo not given in full), the Potency [1] is reported as “inactive”, the Potency [2] is reported as “inactive” and the outcome [3] is reported as “inactive”. The outcome [4] was “inactive”, the activation [5] was 1.38% (inactive) and the outcome [6] was “inactive”. The Potency [7] was “inactive”.

For `CN1C2CCC1CC(OC(c1ccccc1)c1ccc(Cl)cc1)C2` (stereo not given), the outcome [4] was “inactive”, the activation [5] was 8.88% (inactive) and the outcome [6] was “inactive”. The Potency [7] was “inactive”.

For `CC(C)(C)c1cc(C=C(C#N)C#N)cc(C(C)(C)C)c1O`, the Potency [8] was 16.8 µM (active), the Potency [1] was “inactive” and the Potency [2] was 10 µM (active). The Potency [9] was 7.94 µM (active), the outcome [10] was “inactive” and the outcome [3] was “inactive”. The outcome [4] was “inactive”, the Potency [11] was “inactive” and the Potency [12] was “inactive”. The Potency [13] was 2.31 µM (active), the activation [5] was 0.125% (inactive) and the outcome [14] was “inactive”.

With `C=CCC1(C(C)CCC)C(=O)N=C(S)NC1=O` (stereo not given) the Potency [15] was “inactive”.

With `CC1CCC(C(C)C)C(OC(=O)c2ccccc2N)C1` (stereo not given) the Potency [15] was “inactive”.

For `Cn1sc(Cl)cc1=O`, the Potency [15] was “inactive”.

With `CC(=O)OO` the Potency [15] was “inactive”.

For `CCCN1CCc2cc(O)cc3c2[C@H]1Cc1ccc(O)c(O)c1-3`, the outcome [16] was “inactive”, the Potency [2] was 11.9 µM (active) and the Potency [9] was 1.34 µM (active). The outcome [10] was “inactive”, the Potency [17] was 0.631 µM (active) and the Potency [12] was “inactive”. The Potency [13] was “inactive”, the Potency [18] was “inactive” and the viability change [18] was -6.67%. For the same molecule, the outcome [14] was “inactive”.

In the case of `CC(C)(C)c1o[nH]c(=O)c1CC(N)C(=O)O` (stereo not given), the outcome [16] is reported as “inactive”, the Potency [2] is reported as “inactive” and the Potency [9] is reported as “inactive”. For the same molecule, the outcome [10] was “inactive”, the outcome [3] was “inactive” and the outcome [4] was “inactive”. For the same molecule, the Potency [11] was “inactive”, the Potency [17] was “inactive” and the Potency [12] was “inactive”. For the same molecule, the Potency [13] was “inactive”, the activation [5] was 0.625% (inactive) and the outcome [14] was “inactive”. For the same molecule, the outcome [6] was “inactive” and the Potency [7] was “inactive”.

For `CCCN1CCCC2Cc3[nH]ncc3CC21` (stereo not given), the Potency [2] was “inactive”, the outcome [3] was “inactive” and the outcome [4] was “inactive”. The activation [5] was -0.5% (inactive).
